The values that follow come from PubChem BioAssay (Tox21).

Records with an inconclusive call do not appear. The source made the active and inactive calls. Calls come from the whole dose curve.
% is set by controls: 0 for no effect and ±100 for the full control effect; potency is the fitted concentration of half-maximal effect.

The nature of the assay: p53 small molecule agonists, cell-based qHTS assay: qHTS cell viability counter screen (AID 1963581). Note: nearly all actives have a fitted effect of over 45% in size. The note with it: p53RE-bla HCT-116 viability, ATP luminescence, 16 h; series mostly up to 66 µM; activity change, negative = cytotoxicity: at the top concentration. From the text: National Center for Advancing Translational Sciences [NCATS]
Division of Preclinical Innovation [DPI]
U.S. Environmental Protection Agency [EPA]
National Institutes of Environmental Health Sciences [NIEHS]
National Toxicology Program [NTP]
U.S. Food and Drug Administration [FDA]
p53, a tumor suppressor protein, is activated following cellular insult, including DNA damage and other cellular stresses. The activation of p53 regulates cell fate by inducing DNA repair, cell cycle arrest, apoptosis, or cellular senescence. The activation of p53, therefore, is a good indicator of DNA damage and other cellular stresses. The CellSensor p53RE-bla HCT-116 cell line (Invitrogen) contains a stably integrated beta-lactamase reporter gene under control of the p53 response elements. The activation of the reporter gene under culture conditions can be detected by fluorescence intensity. This cell line was used to screen the Tox21 compound library in a 1536-well plate format and to identify agonists that activate the p53 signaling pathway. The cytotoxicity of the Tox21 compound library against the p53 RE-bla HCT-116 cell line was tested in parallel by measuring the intra cellular ATP content in the same wells.
Tox21 Assay Protocol Summary:
The p53RE-bla cells were dispensed at 4,000 cells/5 ul/well in 1536-well black wall/clear bottom plates using a Multidrop dispenser. After the assay plates were incubated at a 37 C/5% CO2 incubator for 5 hours, 23 nL of compounds dissolved in DMSO, positive controls or DMSO only was transferred to the assay plate by a pin tool. The plates were incubated at 37 C for 16 hours. After 1 uL of LiveBLAzerTM B/G FRET substrate was added using a Flying Reagent Dispenser, the plates were incubated at room temperature for 2 hours, and fluorescence intensity was measured by an Envision plate reader. For cell viability readout that measures cytotoxicity, 4 ul/well of CellTiter-Glo reagent was added into the assay plates using a Flying Reagent Dispenser. After 30 min incubation at room temperature, the luminescence intensity in the plates was measured using a ViewLux plate reader.
Background: qHTS replaces the single test concentration by a dilution series.
Take `Nc1ccccc1O`: the Potency was 32 µM (active).
Consider `C=COCC1CCC(COC=C)CC1` (stereo not given), for which the “activity change, negative = cytotoxicity” value is -11% (inactive).
Same read-out and setting: under `Oc1cc(O)c(Cl)cc1Cl` stands -14% (inactive); under `CO[C@H]1C=CO[C@@]2(C)Oc3c(C)c(O)c4c(O)c(cc(O)c4c3C2=O)NC(=O)/C(C)=C\C=C/[C@H](C)[C@H](O)[C@@H](C)[C@@H](O)[C@@H](C)[C@H](OC(C)=O)[C@@H]1C`, -7.57% (inactive); under `O=C(C(Cl)Cl)N1CCOC12CCCCC2`, 7.89% (inactive).
Same read-out and setting: the value for `NC1CCN(c2nc3c(cc2F)c(=O)c(C(=O)O)cn3-c2ccc(F)cc2F)C1` (stereo not given) was 3.54% [at 30.3 µM] (inactive); that for `CC(=O)CC(c1ccc([N+](=O)[O-])cc1)c1c(O)c2ccccc2oc1=O` (stereo not given) was -14.6% [at 30.3 µM] (inactive); that for `CCC1=C(C)CN(C(=O)NCCc2ccc(S(=O)(=O)NC(=O)NC3CCC(C)CC3)cc2)C1=O` (stereo not given) was 3.35% [at 30.3 µM] (inactive).
The same measure, in the same setting: the value for `CCCCCCCCC1CO1` (stereo not given) was 4.6% (inactive); that for `Cn1nnc2c(C(N)=O)ncn2c1=O` was -10.6% [at 30.3 µM] (inactive); that for `CCOC(=O)[C@H](C)O` was -18.7% (inactive).
Consider `C=CC(=O)OCC(CO)(COCC(COC(=O)C=C)(COC(=O)C=C)COC(=O)C=C)COC(=O)C=C`, for which the Potency was 14.3 µM (active).
Turning to `COCCC(=O)OC`, the “activity change, negative = cytotoxicity” value was -3.1% (inactive).
On the same count and under the same terms, under `CCCCCCCC/C=C\CCCCCCCC(=O)OC[C@@H](O)[C@H]1OC[C@H](O)[C@H]1O` stands 15% (inactive); under `C=CC(=O)OCCCl`, 20.3% (inactive); under `CCCC(=O)C(=O)O`, 0.148% (inactive).
Still for that read-out and setting: under `CCCCCCCCCC#N` stands -12% (inactive); under `COc1ccc(-n2nc(C(F)F)cc2-c2ccc(S(C)=O)cc2)cc1` (stereo not given), -9.4% (inactive); under `Cc1ccc(O)cn1`, -7.35% (inactive).
For `COc1cc2nc(N3CCN(C(=O)C4CCCO4)CC3)nc(N)c2cc1OC` (stereo not given), the “activity change, negative = cytotoxicity” value is -6.88% [at 30.3 µM] (inactive).
As to `COc1c(N2C[C@@H]3CCCN[C@@H]3C2)c(F)cc2c(=O)c(C(=O)O)cn(C3CC3)c12`, the “activity change, negative = cytotoxicity” value is 4.37% [at 30.3 µM] (inactive).
The same measure, in the same setting: under `Oc1ccc(-c2ccc(O)cc2)cc1` stands 5.9% (inactive); under `Cn1cccc1`, -6.39% (inactive); under `CCOC(=O)CCCCCCCCC(=O)OCC`, -0.418% (inactive).
Consider `CC(C)(C)C1CCC(=O)CC1`, for which the “activity change, negative = cytotoxicity” value was 10.4% (inactive).
On to `Nc1ccc(S(=O)(=O)Nc2ccnn2-c2ccccc2)cc1`, for which the activity change, negative = cytotoxicity is -3.47% [at 13.5 µM] (inactive).
On the same count and under the same terms, the value for `C=CCn1c(=O)n(CC=C)c(=O)n(CC=C)c1=O` was 15.1% (inactive).
`Cc1cc(F)ccc1-c1cc(N2CC[C@@H](O)[C@H]2CO)ncc1N(C)C(=O)C(C)(C)c1cc(C(F)(F)F)cc(C(F)(F)F)c1`: the Potency was 16 µM (active).
As for `CC(O)COC(C)(C)C` (stereo not given), the “activity change, negative = cytotoxicity” value is -0.908% (inactive).
Same read-out and setting: the value for `Cc1nc2ccccc2n1Cc1ccc(Cl)cc1` was -11.9% [at 30.3 µM] (inactive); that for `C#CCN[C@@H]1CCc2ccccc21` was -9.8% [at 30.3 µM] (inactive); that for `O=NN(CCCl)C(=O)NCCCl` was -0.285% [at 30.3 µM] (inactive).
Still for that read-out and setting: the value for `O=C(O)c1c(O)c(-c2ccccc2)nc2ccccc12` was -18.5% [at 30.3 µM] (inactive).
Same read-out and setting: the value for `NS(=O)(=O)Cc1noc2ccccc12` was 23.3% [at 30.3 µM] (inactive); that for `CCCCOCC(C)O` (stereo not given) was -0.385% (inactive); that for `CCS(=O)(=O)CCn1c([N+](=O)[O-])cnc1C` was 12% [at 30.3 µM] (inactive).
`C=CC(=O)OCC(Br)CBr` (stereo not given): the “activity change, negative = cytotoxicity” value was 10.2% (inactive).
Still for that read-out and setting: the value for `CC(C)(O)CCCC1=CCC(C=O)CC1` (stereo not given) was 0% (inactive).
Take `CCCCCN(CCCOC)C(=O)C(CCC(=O)O)NC(=O)c1ccc(Cl)c(Cl)c1` (stereo not given): the “activity change, negative = cytotoxicity” value is -10.8% [at 30.3 µM] (inactive).
The same measure, in the same setting: under `CCCCCCCCCCc1ccccc1` stands 16.2% (inactive).
